About 83,000 compounds went through this panel and 20% of them were active in at least one assay; those are over-represented in the sample as a whole.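 Cell lines were cultured in 96-well plates, exposed to a single compound concentration, and assessed for percent growth 48 hours later.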 Activity calls are given as the source filed them. The calls were made as follows: active = growth percent below 10; inactive = the rest.
system: ACHN renal; test: NCI-60 one-dose screen, 48 h (100 = growth as untreated, 0 = no growth, -100 = all killed); conditions: 10 µM unless noted

| Compound | growth |
| --- | --- |
| NC1=CC(=O)C(=O)c2ccccc21 | 85.2% (inactive) |
| NC(CC(=O)O)C(=O)OCc1ccccc1 (stereo not drawn) | 97.1% (inactive) |
| Cc1ccn2c(-c3csc(Nc4cccc(O)c4)n3)c(C)nc2c1 | 26% (inactive) |
| COc1ccc(C(=O)c2sc3nc(-c4ccccc4OC)ccc3c2N)cc1OC | 66.9% (inactive) |
| Cc1nn(-c2nc3ccccc3[nH]2)c2c1C(c1ccc3c(c1)OCO3)CC(=O)N2 (stereo not drawn) | 31% (inactive) |
| COc1cnc2c(c1)C(=O)c1c-2n(CCCN2CCCC2)c(=O)c2cc([N+](=O)[O-])ccc12 | -91.2% (active) |
| Cc1cc(Nc2nc(N3CCOCC3)nc3ccccc23)n[nH]1 | 32.8% (inactive) |
| O=c1c(/C=C/c2ccco2)nnc(SCCN2CCOCC2)n1/N=C/c1ccc([N+](=O)[O-])cc1 | 99.7% (inactive) |
| Nc1nc2ccc(-c3nc4ccc5[nH]ncc5c4c4c3CCC4)cc2s1 | 17.7% (inactive) |
| COc1ccc(C(=O)c2sc3nc4c(cc3c2N)CCCC4)cc1OC | 63% (inactive) |
| O=C1Nc2c(ccc(Cl)c2Cl)/C1=C/c1cc(Br)c(O)c(Br)c1 | 70.8% (inactive) |
| Cn1c2c(Cl)c(Cl)ccc2c2ccn3c(=O)c4ccccc4nc3c21 | 93% (inactive) |
| C/C(=C(/c1ccc(O)cc1)c1ccc(Cl)cc1)c1ccccc1 | -92.3% (active) |
| Oc1ccc2c(=S)cc(-c3ccc(Br)cc3)oc2c1O | 13.9% (inactive) |
| COc1cccc(-n2cc(-c3nc(Nc4cc(C)[nH]n4)c4ccccc4n3)nn2)c1 | 24% (inactive) |
| O=C([C@@H](COCc1ccccc1)N1C(=O)[C@@H](N2C(=O)OC[C@@H]2c2ccccc2)[C@H]1/C=C/c1ccccc1)N1CCC(CCN2CCCCC2)CC1 | 99% (inactive) |
| COc1ccc(-c2cc(/C=C3\C(=O)Nc4ccc(Cl)cc43)[nH]n2)cc1 | 56.7% (inactive) |
| CNC(=S)N/N=C/CSC/C=N/NC(=S)NC | 99.6% (inactive) |
| CCCCCCCCOC(=O)CC[C@@H](C)[C@H]1CC[C@H]2[C@@H]3[C@H](OC(=O)CCN)C[C@@H]4C[C@H](OC(=O)CCN)CC[C@]4(C)[C@H]3C[C@H](OC(=O)CCN)[C@]12C | 96.2% (inactive) |

| Compound | growth |
| --- | --- |
| O=C1C=CC(=O)N1c1ccc(Cc2ccc(N3C(=O)C=CC3=O)cc2)cc1 | 94.1% (inactive) |
| N#CC1=C(N)Oc2c(ccc3ccccc23)C1c1cccs1 (stereo not drawn) | 35.2% (inactive) |
| Cc1cc(Nc2nc(N3CCNCC3)nc3ccccc23)n[nH]1 | 41.5% (inactive) |
| COc1cc(/C=N/N(C)C)ccc1O | 100% (inactive) |
| CCN(CC)CC(O)CNc1c2ccc([N+](=O)[O-])cc2nc2cc(OC)c(OC)cc12 (stereo not drawn) | 11.1% (inactive) |
| O=C1Nc2ccc(Br)cc2C12CC(c1ccccc1)=NN2 (stereo not drawn) | 49.1% (inactive) |
| O=C1C=CC(=O)c2c1nc1n2CCCC1 | 81.1% (inactive) |
| Cc1cc(=O)oc2cc(Oc3nc(-c4cccs4)cn4c(-c5cccs5)cnc34)ccc12 | 57.3% (inactive) |
| COc1ccc(-c2nc(Nc3cc(C)[nH]n3)c3ccccc3n2)cc1 | 42.8% (inactive) |
| O=C1Nc2ccccc2/C1=C/C(=N/c1nnc(-c2ccc(Cl)cc2)s1)c1ccccc1 | -71.4% (active) |
| Nc1cc2nc3ccccc3sc-2cc1=O | 65.5% (inactive) |
| Cc1csc2ccc(Cl)cc12 | 95.5% (inactive) |
| Cc1ccc(NC(=O)c2sc3nc4c(cc3c2N)C(=O)CCC4)cc1C | 52.2% (inactive) |
| Cc1ccc2c(c1)n([O-])c1cc(Cl)ccc1[n+]2=O | 114% (inactive) |
| CC(C)[C@@H]1CC[C@]2(C(=O)NCCCCN=C(N)N)CC[C@]3(C)[C@H](CC[C@@H]4[C@@]5(C)CCC(=O)C(C)(C)[C@@H]5CC[C@]43C)[C@@H]12 | 79.6% (inactive) |
| COC1C/C(=N\O)C2OC(c3ccccc3)OCC2O1 (stereo not drawn) | 108% (inactive) |
| COc1cc(-c2c3sc(=O)[nH]c3nc3c2c(=O)[nH]n3C(C)C)cc2c1OCO2 | 95.8% (inactive) |
| CCOC(=O)C(C#N)C1CCCCC1 (stereo not drawn) | 99.4% (inactive) |
| Cc1cc(Nc2nc(-c3cccnc3)nc3ccccc23)n[nH]1 | 38% (inactive) |
